From PubChem BioAssay (Tox21)
“And” between values parts separate entries of the source, which are not always exact repeats. Identical values can stand only once. Inconclusive results are not listed. A call without a number means that no potency is given here. A structure can be active in one record and inactive in another. The source made the active and inactive calls. Unless noted, the call rests on the fitted dose curve; in most records, active means well fitted curve in the direction sought with a large enough effect in the repeat runs; inconclusive means weak or mixed curves; inactive means no such curve, though single readings can be large; an effect the other way counts as inactive or inconclusive.

Columns and labels:
[1] = qHTS assay for small molecules that induce genotoxicity in human embryonic kidney cells expressing luciferase-tagged ATAD5 (AID 651632); further: nearly all actives have a fitted effect of over 15% in size
Summary of the method: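 Cells were seeded at 2,000 per well, dosed with compound, and incubated 16 hr at 37C in 5% CO2. Luciferase activity was then quantified after a 30 min room-temperature incubation with Amplite.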

[2] = qHTS assay for small molecule agonists of the p53 signaling pathway - cell viability (AID 651633; calls by dose curve; further: nearly all actives have a fitted effect of over 30% in size; further: potency means the concentration at half of the fitted maximal effect)
Summary of the method: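 p53RE-bla cells, seeded at 4,000 per well and rested 5 h at 37 C/5% CO2, received compounds in DMSO for 16 h at 37 C. CellTiter-Glo was then added, and luminescence was read after 30 min at room temperature to gauge cytotoxicity.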

[3] = qHTS assay for small molecules that induce genotoxicity in human embryonic kidney cells expressing luciferase-tagged ATAD5 - cell viability (AID 651634; calls by dose curve; further: nearly all actives have a fitted effect of over 25% in size; further: potency means the concentration at half of the fitted maximal effect)
Summary of the method: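 Cells (HEK293T, luciferase-tagged ATAD5) are seeded at 2,000 per well, dosed with compound or DMSO vehicle, and incubated 15.5 hr at 37C and 5% CO2. CellTiter-Fluor is added for 30 min before fluorescence is measured.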

[4] = qHTS assay for small molecule disruptors of the mitochondrial membrane potential (AID 720635); further: potency means the concentration at half of the fitted maximal effect
Summary of the method: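 HepG2 cells (2,000/well) attached overnight at 37C, then took compound for 1 hr at 37C, 5% CO2. Mito-MPS dye was added for 30 min; fluorescence was read at 490/535 nm (monomers) and 540/590 nm (aggregates).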

[5] = qHTS assay to test for compound auto fluorescence at 535 nm (green) in HepG2 cells (AID 720675)
[6] = qHTS assay to test for compound auto fluorescence at 460 nm (blue) in HEK293 cells (AID 720678)
Summary of the method: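 HEK293, 2,000 cells/well, 10% dialyzed FBS; attach 4-5 hr 37C; pin compound or DMSO; o/n 37C/5% CO2; fluorescence 405/460 nm; triamterene-equivalent units.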

[7] = qHTS assay to test for compound auto fluorescence at 590 nm (red) in HEK293 cells (AID 720679)
Summary of the method: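 Intensity at 540nm excitation and 590nm emission is reported as Rose Bengal sodium-equivalent autofluorescence. Measurements followed overnight exposure (37C, 5% CO2) of HEK293 cells, 2,000 per well, to 23 nL compound.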

[8] = qHTS assay for small molecule disruptors of the mitochondrial membrane potential - cell viability (AID 720634; calls by dose curve;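 further: human HepG2 liver cancer cells; series mostly up to about 83 µM; nearly all actives have a fitted effect of over 20% in size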)
Summary of the method: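 Cytotoxicity was measured by ATP quantitation in HepG2 wells that had first been treated with compound for 1 hr and stained with m-MPI dye; CellTiter-Glo incubation was 30 min at room temperature.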

[9] = qHTS assay to test for compound auto fluorescence at 590 nm (red) in HepG2 cells (AID 720674)
Summary of the method: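 Compound auto-fluorescence is scored relative to Rose Bengal sodium, measured at 540/590 nm in live HepG2 cultures after 1 hr compound contact (37 C, 5% CO2).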

SMILES | Potency [1] | Potency [2] | Potency [3] | Potency [4] | outcome [5] | Potency [6] | outcome [7] | Potency [8] | outcome [9]
O=C1CCCCC1 | inactive | inactive | inactive | inactive | inactive | inactive | inactive |  | 
ClC1=C(Cl)C(Cl)(Cl)C(Cl)=C1Cl | inactive | 13.8 µM (active) | 6.9 µM (active) and 15.4 µM (active) | 61.1 µM (active) | inactive | inactive | inactive | inactive | inactive
CC(C)(C)C(=O)C1C(=O)c2ccccc2C1=O | inactive | inactive | 17.1 µM (active) and 7.7 µM (active) | 10.8 µM (active) and 6.11 µM (active) | inactive | inactive | inactive | inactive | inactive
NCCNCCNCCNCCN | inactive | inactive | inactive | inactive | inactive | inactive | inactive | inactive | inactive
CN(CCOc1ccc(CC2SC(=O)NC2=O)cc1)c1ccccn1 (centres undefined) | inactive | inactive | inactive | 48.3 µM (active) | inactive | inactive | inactive |  | inactive
CC(=O)[C@@]1(O)CC[C@H]2[C@@H]3CCC4=CC(=O)CC[C@]4(C)[C@H]3CC[C@@]21C | inactive |  | inactive | inactive | inactive | inactive | inactive | inactive | inactive
CC1COc2ccccc2N1C(=O)C(Cl)Cl (centres undefined) |  | inactive | inactive |  | inactive | inactive | inactive | inactive | 
CCCCOCCOCCOC(=O)CCCCC(=O)OCCOCCOCCCC | inactive | inactive | inactive | inactive | inactive | inactive | inactive |  | 
Oc1ccc2ccccc2c1N=Nc1ccccc1 | inactive | inactive | 30.6 µM (active) and 48.6 µM (active) | 3.06 µM (active) and 6.11 µM (active) | inactive | inactive | inactive |  | 
Cc1cc(O)cc(C)c1Cl | inactive | inactive | inactive | 21.1 µM (active) and 21.7 µM (active) | inactive | inactive | inactive | inactive | inactive
C=C1CC[C@H](O)CC1=C/C=C1\CCC[C@]2(C)[C@@H]([C@H](C)/C=C/[C@H](C)C(C)C)CC[C@@H]12 | inactive | 54 µM (active) and 68.6 µM (active) | inactive | inactive and 60.6 µM (active) | inactive | inactive | inactive | inactive | 
CCCCCCC(C)(C)S | inactive |  | inactive | inactive | inactive | inactive | inactive | inactive | 
